These results are taken from publication PMC7862700, “An all-to-all approach to the identification of sequence-specific readers for epigenetic DNA modifications on cytosine”.

Common to all, as to assay: DAPPL (digital affinity profiling via proximity ligation, sequencing); 10 mM Tris-HCl pH 7.5, 50 mM NaCl, 1 mM DTT, 4% glycerol, room temperature, 30 min; GST-TFs on glutathione beads, 16-mer random dsDNA library, 0.1% formaldehyde crosslink after washing; high values mean tight binding
What all share (details): protein: recombinant; tags: N-terminal GST; dsDNA, one strand shown

One test has as its target T1, FLI1 (Homo sapiens, UniProt Q01543 1-452).
T1 sequence: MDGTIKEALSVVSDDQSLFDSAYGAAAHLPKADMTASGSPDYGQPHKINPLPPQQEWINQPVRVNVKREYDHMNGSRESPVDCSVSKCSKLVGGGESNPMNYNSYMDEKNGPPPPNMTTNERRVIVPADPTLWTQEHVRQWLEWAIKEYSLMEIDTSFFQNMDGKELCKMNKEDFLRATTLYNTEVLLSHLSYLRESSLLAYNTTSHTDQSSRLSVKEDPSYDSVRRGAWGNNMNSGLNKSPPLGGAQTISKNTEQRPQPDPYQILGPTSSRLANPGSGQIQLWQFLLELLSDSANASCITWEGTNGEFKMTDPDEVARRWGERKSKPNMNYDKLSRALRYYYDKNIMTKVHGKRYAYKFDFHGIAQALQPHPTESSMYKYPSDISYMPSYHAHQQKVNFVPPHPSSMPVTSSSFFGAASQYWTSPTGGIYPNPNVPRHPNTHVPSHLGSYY
The procedure, abridged: (§1)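 Binding signal is each hexamer's read frequency for a factor divided by its frequency in the tag-only sample. The factors were GST-fused human transcription factors from yeast, captured on glutathione beads, DNA-barcoded and pooled with that sample. Pools were incubated with 200 nmole of a random double-stranded 16-mer DNA library in Tris/NaCl/DTT/glycerol buffer at room temperature for 30 min, then washed, crosslinked with 0.1% formaldehyde, proximity-ligated with BsaI/T4 ligase (1 h, 37 °C), PCR-amplified and sequenced on an Illumina NextSeq500.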

The next test concerns the target T2, ELK1 (Homo sapiens, UniProt P19419 1-428).
T2 sequence: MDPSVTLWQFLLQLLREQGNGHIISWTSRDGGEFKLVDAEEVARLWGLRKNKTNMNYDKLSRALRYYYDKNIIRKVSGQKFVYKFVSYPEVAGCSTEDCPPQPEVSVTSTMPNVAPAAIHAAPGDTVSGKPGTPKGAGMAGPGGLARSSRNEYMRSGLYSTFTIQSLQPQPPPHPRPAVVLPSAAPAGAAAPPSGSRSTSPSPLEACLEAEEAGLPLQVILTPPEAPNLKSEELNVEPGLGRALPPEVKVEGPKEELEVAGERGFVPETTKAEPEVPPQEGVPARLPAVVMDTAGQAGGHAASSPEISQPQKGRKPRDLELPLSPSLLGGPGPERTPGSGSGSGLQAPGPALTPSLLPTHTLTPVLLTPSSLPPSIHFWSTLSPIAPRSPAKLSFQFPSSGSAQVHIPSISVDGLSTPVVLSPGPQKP
The procedure, abridged:
as §1

Another test addresses T3, GABPA (Homo sapiens, UniProt Q06546 1-454).
T3 sequence: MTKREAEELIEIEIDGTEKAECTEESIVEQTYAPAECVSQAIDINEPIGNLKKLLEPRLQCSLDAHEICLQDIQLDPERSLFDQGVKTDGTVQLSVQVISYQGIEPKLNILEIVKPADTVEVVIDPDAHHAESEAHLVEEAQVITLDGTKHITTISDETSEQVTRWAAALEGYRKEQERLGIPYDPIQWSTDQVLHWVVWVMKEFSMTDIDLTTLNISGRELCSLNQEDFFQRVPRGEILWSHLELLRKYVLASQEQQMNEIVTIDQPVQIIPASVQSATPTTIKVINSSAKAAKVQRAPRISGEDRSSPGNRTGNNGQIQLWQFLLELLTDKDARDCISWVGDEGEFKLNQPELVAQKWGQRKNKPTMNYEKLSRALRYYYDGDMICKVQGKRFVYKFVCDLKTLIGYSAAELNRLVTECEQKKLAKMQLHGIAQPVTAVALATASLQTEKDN
The procedure, abridged:
as §1

For a further test, the target named is T4, ERG (Homo sapiens, UniProt P11308 1-479).
T4 sequence: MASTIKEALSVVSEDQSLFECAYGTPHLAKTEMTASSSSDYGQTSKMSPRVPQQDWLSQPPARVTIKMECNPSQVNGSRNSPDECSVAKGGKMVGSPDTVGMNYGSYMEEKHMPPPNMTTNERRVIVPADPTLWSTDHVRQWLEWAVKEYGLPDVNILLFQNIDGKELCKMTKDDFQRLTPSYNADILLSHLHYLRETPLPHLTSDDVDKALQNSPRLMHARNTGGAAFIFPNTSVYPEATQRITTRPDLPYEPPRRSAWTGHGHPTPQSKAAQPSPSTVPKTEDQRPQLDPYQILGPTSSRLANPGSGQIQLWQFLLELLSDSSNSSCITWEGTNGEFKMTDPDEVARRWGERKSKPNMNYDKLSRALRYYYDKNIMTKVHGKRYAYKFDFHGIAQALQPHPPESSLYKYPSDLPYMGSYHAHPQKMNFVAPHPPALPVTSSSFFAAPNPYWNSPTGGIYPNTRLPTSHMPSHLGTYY
The procedure, abridged: as §1

The target of another test is ELF1 (Homo sapiens, UniProt P32519 1-619). The procedure, abridged:
as §1

The next test concerns the target T5, EHF (Homo sapiens, UniProt Q9NZC4 1-300).
T5 sequence: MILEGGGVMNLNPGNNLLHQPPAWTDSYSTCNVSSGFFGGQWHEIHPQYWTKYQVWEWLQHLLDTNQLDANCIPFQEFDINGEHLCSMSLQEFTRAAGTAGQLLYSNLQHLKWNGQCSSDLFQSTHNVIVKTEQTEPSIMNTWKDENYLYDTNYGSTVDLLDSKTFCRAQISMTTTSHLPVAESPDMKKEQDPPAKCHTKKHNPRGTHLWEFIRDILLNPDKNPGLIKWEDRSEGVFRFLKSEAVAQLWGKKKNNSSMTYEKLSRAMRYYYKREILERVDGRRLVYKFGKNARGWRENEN
The procedure, abridged: as §1

A further test deals with SPI1 (Homo sapiens, UniProt P17947 1-270). The procedure, abridged: as §1
For another test, the target named is SPIB (Homo sapiens, UniProt Q01892 1-262). The procedure, abridged: as §1
Sequence of SPIB (Q01892 whole entry): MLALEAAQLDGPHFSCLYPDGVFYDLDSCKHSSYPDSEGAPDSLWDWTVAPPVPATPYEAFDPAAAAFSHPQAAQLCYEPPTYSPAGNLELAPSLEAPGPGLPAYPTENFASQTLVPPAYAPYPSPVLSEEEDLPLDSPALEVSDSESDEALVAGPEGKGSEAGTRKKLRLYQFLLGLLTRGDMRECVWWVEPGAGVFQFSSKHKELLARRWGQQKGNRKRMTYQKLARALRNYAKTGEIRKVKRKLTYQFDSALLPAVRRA
A further test concerns the target T6, ELK3 (Homo sapiens, UniProt P41970 1-407).
T6 sequence: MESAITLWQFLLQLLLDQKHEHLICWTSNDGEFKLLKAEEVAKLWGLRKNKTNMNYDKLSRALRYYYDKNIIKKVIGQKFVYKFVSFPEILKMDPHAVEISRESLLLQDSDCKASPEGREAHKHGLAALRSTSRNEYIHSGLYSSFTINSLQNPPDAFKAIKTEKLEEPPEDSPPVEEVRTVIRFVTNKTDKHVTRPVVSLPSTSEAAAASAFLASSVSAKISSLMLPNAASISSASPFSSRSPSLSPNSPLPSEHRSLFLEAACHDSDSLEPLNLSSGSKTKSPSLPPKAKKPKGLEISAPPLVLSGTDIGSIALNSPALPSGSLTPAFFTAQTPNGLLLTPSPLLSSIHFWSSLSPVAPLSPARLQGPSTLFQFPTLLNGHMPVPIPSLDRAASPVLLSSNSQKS
The procedure, abridged:
as §1

Sequence of ELF1 (P32519 whole entry): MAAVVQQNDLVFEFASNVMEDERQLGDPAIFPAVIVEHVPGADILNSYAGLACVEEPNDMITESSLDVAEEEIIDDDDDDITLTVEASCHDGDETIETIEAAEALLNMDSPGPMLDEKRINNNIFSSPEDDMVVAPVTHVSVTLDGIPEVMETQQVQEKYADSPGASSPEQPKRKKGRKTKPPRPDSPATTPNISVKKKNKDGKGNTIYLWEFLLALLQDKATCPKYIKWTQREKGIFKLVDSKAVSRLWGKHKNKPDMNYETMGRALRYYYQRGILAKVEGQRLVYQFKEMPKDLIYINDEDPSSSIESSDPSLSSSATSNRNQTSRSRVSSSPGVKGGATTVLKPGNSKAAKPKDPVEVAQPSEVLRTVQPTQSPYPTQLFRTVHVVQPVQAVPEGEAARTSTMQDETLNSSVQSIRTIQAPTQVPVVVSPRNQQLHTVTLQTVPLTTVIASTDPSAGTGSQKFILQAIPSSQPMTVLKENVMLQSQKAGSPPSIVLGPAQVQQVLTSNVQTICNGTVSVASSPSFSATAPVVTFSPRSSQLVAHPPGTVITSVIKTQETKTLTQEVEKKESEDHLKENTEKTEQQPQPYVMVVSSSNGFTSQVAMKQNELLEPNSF

Take ATGAAA: the binding signal is 1.11 fold enrichment (6-mer frequency, TF over GST control) in the test with FLI1; 1.17 fold enrichment (6-mer frequency, TF over GST control) in the test with ELK1; 1.16 fold enrichment (6-mer frequency, TF over GST control) with GABPA; 1.17 fold enrichment (6-mer frequency, TF over GST control) in the test with ERG; 1.2 fold enrichment (6-mer frequency, TF over GST control) with ELF1; 1.16 fold enrichment (6-mer frequency, TF over GST control) with EHF. Besides, the binding signal with SPI1 is 1.2 fold enrichment (6-mer frequency, TF over GST control); with SPIB it was 1.15 fold enrichment (6-mer frequency, TF over GST control); with ELK3, 1.06 fold enrichment (6-mer frequency, TF over GST control).
ATGCTT: the binding signal is 1.35 fold enrichment (6-mer frequency, TF over GST control) with FLI1; 1.42 fold enrichment (6-mer frequency, TF over GST control) in the test with ELK1; 1.26 fold enrichment (6-mer frequency, TF over GST control) with GABPA; 1.32 fold enrichment (6-mer frequency, TF over GST control) in the test with ERG; 1.27 fold enrichment (6-mer frequency, TF over GST control) with ELF1; 1.29 fold enrichment (6-mer frequency, TF over GST control) in the test with EHF. The binding signal with SPI1 was 1.24 fold enrichment (6-mer frequency, TF over GST control); with SPIB it was 1.4 fold enrichment (6-mer frequency, TF over GST control); with ELK3, 1.36 fold enrichment (6-mer frequency, TF over GST control).
Take AAGCAT: the binding signal with FLI1 is 1.09 fold enrichment (6-mer frequency, TF over GST control); with ELK1, 1.09 fold enrichment (6-mer frequency, TF over GST control); with GABPA, 1.14 fold enrichment (6-mer frequency, TF over GST control); with ERG it was 1.13 fold enrichment (6-mer frequency, TF over GST control); with ELF1 it was 1.09 fold enrichment (6-mer frequency, TF over GST control); with EHF, 1.06 fold enrichment (6-mer frequency, TF over GST control). Further, the binding signal with SPI1 was 1.06 fold enrichment (6-mer frequency, TF over GST control); with SPIB it was 1.14 fold enrichment (6-mer frequency, TF over GST control); in the test with ELK3, 1.04 fold enrichment (6-mer frequency, TF over GST control).
ATATCT: the binding signal is 1.25 fold enrichment (6-mer frequency, TF over GST control) with FLI1; 1.19 fold enrichment (6-mer frequency, TF over GST control) with ELK1; 1.26 fold enrichment (6-mer frequency, TF over GST control) in the test with GABPA; 1.21 fold enrichment (6-mer frequency, TF over GST control) with ERG; 1.21 fold enrichment (6-mer frequency, TF over GST control) with ELF1; 1.17 fold enrichment (6-mer frequency, TF over GST control) with EHF. The binding signal was 1.16 fold enrichment (6-mer frequency, TF over GST control) with SPI1; 1.21 fold enrichment (6-mer frequency, TF over GST control) with SPIB; 1.15 fold enrichment (6-mer frequency, TF over GST control) with ELK3.
Turning to TATCCG, the binding signal in the test with FLI1 was 2.64 fold enrichment (6-mer frequency, TF over GST control); with ELK1, 2.53 fold enrichment (6-mer frequency, TF over GST control); in the test with GABPA, 2.26 fold enrichment (6-mer frequency, TF over GST control); in the test with ERG, 3.2 fold enrichment (6-mer frequency, TF over GST control); with ELF1 it was 2.38 fold enrichment (6-mer frequency, TF over GST control); with EHF, 2.48 fold enrichment (6-mer frequency, TF over GST control). Also, the binding signal in the test with SPI1 was 2.29 fold enrichment (6-mer frequency, TF over GST control); with SPIB it was 2.8 fold enrichment (6-mer frequency, TF over GST control); with ELK3, 2.41 fold enrichment (6-mer frequency, TF over GST control).
In the case of ATTCAT, the binding signal with FLI1 is 1.28 fold enrichment (6-mer frequency, TF over GST control); with ELK1, 1.12 fold enrichment (6-mer frequency, TF over GST control); with GABPA, 1.14 fold enrichment (6-mer frequency, TF over GST control); with ERG it was 1.16 fold enrichment (6-mer frequency, TF over GST control); in the test with ELF1, 1.16 fold enrichment (6-mer frequency, TF over GST control); with EHF it was 1.12 fold enrichment (6-mer frequency, TF over GST control). For the same sequence, the binding signal in the test with SPI1 is 1.15 fold enrichment (6-mer frequency, TF over GST control); with SPIB, 1.21 fold enrichment (6-mer frequency, TF over GST control); with ELK3, 1.19 fold enrichment (6-mer frequency, TF over GST control).
Take ACTAAT: the binding signal was 1.33 fold enrichment (6-mer frequency, TF over GST control) with FLI1; 1.27 fold enrichment (6-mer frequency, TF over GST control) in the test with ELK1; 1.23 fold enrichment (6-mer frequency, TF over GST control) with GABPA; 1.2 fold enrichment (6-mer frequency, TF over GST control) in the test with ERG; 1.33 fold enrichment (6-mer frequency, TF over GST control) with ELF1; 1.37 fold enrichment (6-mer frequency, TF over GST control) with EHF. Moreover, the binding signal with SPI1 was 1.28 fold enrichment (6-mer frequency, TF over GST control); with SPIB it was 1.39 fold enrichment (6-mer frequency, TF over GST control); with ELK3, 1.37 fold enrichment (6-mer frequency, TF over GST control).
With TTCATG, the binding signal with FLI1 is 1.35 fold enrichment (6-mer frequency, TF over GST control); with ELK1, 1.26 fold enrichment (6-mer frequency, TF over GST control); with GABPA, 1.35 fold enrichment (6-mer frequency, TF over GST control); with ERG, 1.28 fold enrichment (6-mer frequency, TF over GST control); with ELF1, 1.33 fold enrichment (6-mer frequency, TF over GST control); with EHF, 1.29 fold enrichment (6-mer frequency, TF over GST control). For the same sequence, the binding signal in the test with SPI1 was 1.32 fold enrichment (6-mer frequency, TF over GST control); in the test with SPIB, 1.34 fold enrichment (6-mer frequency, TF over GST control); with ELK3, 1.22 fold enrichment (6-mer frequency, TF over GST control).
